Bioassay records from PubChem BioAssay.
Compounds with a hit are over-represented: about 11% of the library has one in this group of screens.
FLuc inh = Firefly luciferase inhibition profiling of diverse chemical library using quantitative high-throughput screening; purified P. pyralis luciferase, luminescence, biochemical; Potency, µM (top dose mostly 115 µM), hits mostly inhibitors; 76,000 compounds, 2.5% hits; AID 1347043, 2019; further: nearly all actives have a fitted effect of over 65% in size
Target sequence (P08659 whole entry, looked up): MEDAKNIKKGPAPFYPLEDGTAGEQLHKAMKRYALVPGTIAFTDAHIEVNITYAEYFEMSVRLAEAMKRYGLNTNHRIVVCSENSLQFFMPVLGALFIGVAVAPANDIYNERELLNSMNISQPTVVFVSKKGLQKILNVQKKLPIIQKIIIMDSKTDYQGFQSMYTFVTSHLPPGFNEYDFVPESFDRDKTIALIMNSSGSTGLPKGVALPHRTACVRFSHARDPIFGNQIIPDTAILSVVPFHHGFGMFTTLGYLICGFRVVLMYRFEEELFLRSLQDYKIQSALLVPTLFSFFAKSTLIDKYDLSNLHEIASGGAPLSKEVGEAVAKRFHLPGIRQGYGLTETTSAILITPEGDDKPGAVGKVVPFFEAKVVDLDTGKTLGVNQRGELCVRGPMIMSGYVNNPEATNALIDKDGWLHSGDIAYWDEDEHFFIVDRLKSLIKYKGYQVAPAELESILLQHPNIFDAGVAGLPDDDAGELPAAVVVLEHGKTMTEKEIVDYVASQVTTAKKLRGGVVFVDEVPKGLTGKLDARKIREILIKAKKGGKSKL
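Cell-free enzyme assay, 10nM P. pyralis luciferase, luciferin and ATP each at 10uM. Inhibition profiled over a 6-point titration, read as luminescence.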
HEK cytotox = Cytotoxic Profiling in HEK 293 Cell Line of Diverse Libraries Using Quantitative High-Throughput Screening. HEK 293 viability, ATP luminescence (CellTiter-Glo), 48-72 h. Potency, µM (titrated, usually from 115 µM), usual class: inhibitors. 94,000 compounds, 6.6% hits. AID 1345083, 2018; further: nearly all actives have a fitted effect of over 60% in size
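Read-out: CellTiter-Glo ATP luminescence. Cells: HEK 293, 250 cells/well. Exposure: 48 or 72 hr, 37 degree Celsius.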
hNpr1 antagonist = Natriuretic polypeptide receptor (hNpr1) antagonism - Primary qHTS; HEK293 hNpr1 GloSensor cGMP, ANP-stimulated luminescence; Potency, µM (titrated, usually from 46.3 µM), actives largely listed as inhibitors; 76,000 compounds, 1.6% hits; AID 1347048, 2019; calls by dose curve; further: nearly all actives have a fitted effect of over 60% in size
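HEK293 cells stably expressing human Npr1 and cGMP GloSensor pGS-40F, loaded 2 h with 2% GloSensor reagent, given compound 30 min at room temperature. Luminescence read before and 20 min after 0.1 nM hNppA.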
3T3 cytotox = Cytotoxic Profiling in NIH 3T3 Cell Line of Diverse Libraries Using Quantitative High-Throughput Screening. NIH 3T3 viability, CellTiter-Glo ATP luminescence, 48-72 h. Potency, µM (highest dose often 96.7 µM), actives largely listed as inhibitors. 94,000 compounds, 4.3% hits. AID 1345082, 2018; further: nearly all actives have a fitted effect of over 55% in size
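First NIH 3T3 cells are plated at 400 cells/well; next compound is pinned in; then plates incubate 48 or 72 hr at 37 °C; finally CellTiter-Glo is added and luminescence read after 10 min.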
Numbers stand for hits; n = inactive; u = inconclusive; x = no result shown; ! = a repeat was not active. Unless noted, the call rests on the fitted dose curve; in most records, active means well fitted curve in the direction sought with a large enough effect; inconclusive means small, poorly fitted or top-dose-only effect, or another doubt; inactive means no such curve, though single readings can be large; an effect the other way counts as inactive or inconclusive.

SMILES	FLuc inh	HEK cytotox	hNpr1 antagonist	3T3 cytotox
COc1cccc(-c2ccc(CN3CCCC3C(=O)NCc3ccc(C(F)(F)F)cc3)cc2)c1 (stereo not given)	x	35.5µM	x	u
COc1cccc(CN2C(=O)OC3(CCN(Cc4c[nH]c5ccccc45)CC3)C2(C)c2cccnc2)c1 (stereo not given)	n	u	n	32µM
O=C(CCCc1ccccc1)N1CCN(C(=O)c2nnn3c2COC(c2ccccc2)C3)CC1 (stereo not given)	n	n	n	n
O=C(c1ccsc1)N1CCC(N2C(=O)C3(CCCCC3)C2c2ccncc2)CC1 (stereo not given)	x	n	x	n
CCCn1nccc1C(=O)N1CCCC(CCc2cccc(C(F)(F)F)c2)C1 (stereo not given)	n	25µM	u	u
OC(c1cccc(C(F)(F)F)c1)c1nc(Nc2ccc(F)cc2F)n[nH]1 (stereo not given)	n	79.4µM	n	70.8µM
CC(C)CNC(=O)N1CCCC(c2nc(CCOc3ccc(F)cc3)no2)C1 (stereo not given)	n	40µM	n	u
COc1cc(CNC(=O)[C@@H]2C[C@H](c3ccc(F)cc3)N(Cc3csc(C)n3)C2)cc(OC)c1	n	u	n	u
COc1ccc(S(=O)(=O)N[C@H]2[C@H](O)[C@H](O)C[C@@H]2c2ccccc2C)cc1	n	n	n	n
O=C(NCCc1ccc(Cl)cc1)C1CCN(Cc2ccccc2-c2ccccc2F)CC1	x	32µM	x	u
O=C(c1ccsc1)N1CCC2(CC1)NC(=O)N(Cc1cccc(Cl)c1)C2=O	n	u	u	28µM
O=C(Nc1ccc(Cl)cc1)NC1CCCN(c2ccc3nnc(-c4ccccc4)n3n2)C1 (stereo not given)	x	n	x	n
COc1ccc(C(=O)N[C@H]2[C@H](O)[C@H](O)C[C@@H]2c2ccc(C(F)(F)F)cc2)cc1	n	n	n	n
CN1CCN(CCCNc2nccc(-c3ccccn3)n2)CC1	n	n	n	n
COc1cccc(-c2cccc(C(=O)N3CCN(C(C)=O)CC3)c2)c1	x	n	x	n
O=C(NC1CCN(c2ccc3nnc(-c4ccccc4)n3n2)C1)c1cccc(C(F)(F)F)c1 (stereo not given)	x	n	x	u
CC(C)CCN1CCOc2cc([S+](=O)([O-])Nc3nncs3)ccc2C1	n	n	n	31.6µM
CN1[C@H](C(=O)O)C[C@H](C(=O)NCCCO)[C@@H]1c1ccccc1F	n	n	n	n
Cc1ccc(-c2cc3c(=O)n(CCNC(=O)c4cc(Cl)ccc4F)ccn3n2)c(C)c1	u	u	n	n
COc1cccc(CN2CCC3(COc4ccccc4C(=O)N3)C2)c1 (stereo not given)	n	89µM	n	40µM
O=C(NC1CCN(c2ccc3nnc(C4CC4)n3n2)C1)c1ccc(F)cc1 (stereo not given)	x	n	x	n
O=C(Cc1cccc(Cl)c1)N1CCN(c2ccc3nnc(-c4ccccc4)n3n2)CC1	x	44.7µM	x	u
O=C(Nc1ccccc1)c1cnc2n1CCN(Cc1ccc3c(c1)CCO3)CC2	n	u	n	u
CC1CCCN(C(=O)c2cc(-c3cnn(CCO)c3)nc3cc(Cl)ccc23)C1 (stereo not given)	n	u	n	u
O=C(NCc1ccccc1)c1cn2cc(-c3ccccc3)sc2n1	x	n	x	n
SMILES	FLuc inh	HEK cytotox	hNpr1 antagonist	3T3 cytotox
COc1ccc(-c2ccc3ncc(Nc4ccc(F)c(Cl)c4)n3n2)cn1	n	n	n	u
CCc1ccccc1NC(=O)Cn1c(N2CCOCC2)nc(COC)cc1=O	n	n	n	n
O=C(Nc1cccc(-c2ccc(N3CCOCC3)nn2)c1)Nc1ccccc1Cl	1.6µM	u	u	u
COc1ccc(Nc2cc3c(cn2)NCCN(Cc2ccccc2)C3)cc1	n	79.4µM	u	u
Cc1noc(C)c1CC(=O)NC1CCCc2c1[nH]c1ccccc21 (stereo not given)	n	u	n	40µM
COc1ccc(OCc2nc(C3CN(C(=O)Cc4c[nH]c5ccccc45)C3)no2)cc1	n	45µM	u	u
Cc1cnc(C2CC2)n1CCNC(=O)C1CC1	x	n	x	n
COc1cccc(N2C(=O)NC(=NC3CCCC3)C23CCN(CC2CCCCC2)C3)c1 (stereo not given)	x	u	x	32µM
Fc1ccc(-c2ccc3ncc(Nc4ccc5c(c4)OCCO5)n3n2)cc1	u	u	n	u
C[S+](=O)([O-])c1ccc(-c2nnc3ccc(C(=O)NCc4ccc(Cl)cc4)cn23)cc1	x	n	x	u
COc1ccc(NC(=O)N[C@H]2CO[C@H]3[C@@H]2OC[C@H]3OC(=O)Nc2ccc(OC)cc2)cc1	u	n	n	n
COc1ccc(OCC2(C)COc3ccc(C(=O)Nc4ccn(C)n4)cc3N2)cc1 (stereo not given)	u	u	18µM	u
COc1ccc(-n2cc(-c3ccnc(NCCC4CCCN4C)n3)cn2)cc1 (stereo not given)	u	u	n	u
COc1cccc(-c2ccc(C(=O)NCCNC(=O)Nc3ccc(Cl)cc3)cc2)c1	x	u	x	n
CC(=O)NC1(C)CCN(Cc2cccc(-c3ccc(N4CCOCC4)cc3)c2)C1 (stereo not given)	5.6µM	u	4µM	n
Cc1noc(C)c1-c1cc2c(cc(-c3ccccc3)n2C)c(Nc2ccncn2)n1	n	32µM	n	u
CCc1cccc(NC(=O)Cn2c(N3CCc4ccccc4C3)nc(C)cc2=O)c1	n	u	u	28.2µM
COc1ccc(/C=C/CN2CCC(CCC(=O)Nc3ccccc3Cl)CC2)cc1	n	u	n	79.4µM
CCn1ccc(C(=O)N2CCC3(CC2)CC(c2nnc(COC)o2)N(C)C3)n1 (stereo not given)	x	n	x	n
COc1ccc(CNC(=O)c2cccc3c2CCN3C(=O)c2ccc(F)cc2)cc1	n	n	n	n
Cn1c(CO[C@H]2CN(Cc3ccc4c(c3)OCCO4)C[C@H]2F)nc2ccccc21	n	u	n	89µM
CN(Cc1cccnc1)c1nc2c(c(=O)[nH]1)CCN(Cc1ccccc1F)CC2	n	u	n	u
COCCN1C(=O)CCc2cc(NC(=O)COC)ccc21	n	n	n	n
CC1=C[C@@H](CN2CCN(c3cnccn3)CC2)[C@H](C(C)C)C[C@H]1Cc1nnc(-c2ccccc2)o1	n	25.1µM	n	u
COc1cccc(NC(=O)Cn2c(N3CCN(c4ccccc4)CC3)nc(C)cc2=O)c1	n	u	n	u
Cc1cc(CN2CCC3(C2)C(=O)N(Cc2ccccc2)c2ccccc23)no1 (stereo not given)	n	50.1µM	n	u
COc1cccc(-c2cc(C3CCN(C(=O)Nc4ccc(OC)c(OC)c4)CC3)[nH]n2)c1	u	u	n	u
CC1=C[C@@H](CN2CCN(C)CC2)[C@H](C(C)C)C[C@H]1Cc1nnc(-c2ccc(N(C)C)cc2)o1	n	22µM	n	40µM
COCCN1CCOc2nc(-c3ccc(Oc4ccccc4)cc3)ncc2C1=O	22µM	56µM	22µM	u
Cc1nn(-c2ccccc2)c2c1C(C1CC1)N(CC1CN(C(=O)C3CC3)C1)C2=O (stereo not given)	x	u	x	10µM
